Source: PubChem
L3MBTL1 inh: qHTS Assay for the Inhibitors of L3MBTL1 | Lethal(3)malignant brain tumor-like protein 1 (Homo sapiens), Q9Y468 | AlphaScreen L3MBTL1–H3K9me1 peptide binding | Potency, µM (top dose mostly 57.1 µM), for inactives: at the top dose activity, negative = inhibition, actives largely listed as inhibitors | 0.66% of 230,000 active; also: % is scaled to controls: 0 for no effect and ±100 for the full control effect; nearly all actives have a fitted effect of over 60% in size
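Displacement of a biotinylated histone H3(1-15) peptide monomethylated at Lys9 (75 nM) from L3MBTL1 (50 nM) was measured by AlphaScreen after a 30 min room-temperature compound incubation; cefsulodin titration served as intraplate control.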
POLH inh: qHTS for Inhibitors of Polymerase Eta. recombinant Pol eta, fluorescent DNA replication assay. 1.2% of 390,000 active. Potency, µM (doses to about 114 µM), for inactives: at the highest dose activity change, negative = inhibition, actives largely listed as inhibitors; also: % is scaled to controls: 0 for no effect and ±100 for the full control effect
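Fluorescent replication assay: 50 nM final substrate added after a 15 min room-temperature compound preincubation with 10 nM enzyme. Signal taken at 0 min and again at 10 min.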
POLI inh: qHTS for Inhibitors of Polymerase Iota | DNA polymerase iota (Homo sapiens), Q9UNA4 | Pol iota fluorescent replication assay, 10 min | Potency, µM (top dose mostly 115 µM), for the others: at the top dose activity, negative = inhibition, usual class: inhibitors | 1% of 390,000 active
Target sequence (Q9UNA4 whole entry, looked up): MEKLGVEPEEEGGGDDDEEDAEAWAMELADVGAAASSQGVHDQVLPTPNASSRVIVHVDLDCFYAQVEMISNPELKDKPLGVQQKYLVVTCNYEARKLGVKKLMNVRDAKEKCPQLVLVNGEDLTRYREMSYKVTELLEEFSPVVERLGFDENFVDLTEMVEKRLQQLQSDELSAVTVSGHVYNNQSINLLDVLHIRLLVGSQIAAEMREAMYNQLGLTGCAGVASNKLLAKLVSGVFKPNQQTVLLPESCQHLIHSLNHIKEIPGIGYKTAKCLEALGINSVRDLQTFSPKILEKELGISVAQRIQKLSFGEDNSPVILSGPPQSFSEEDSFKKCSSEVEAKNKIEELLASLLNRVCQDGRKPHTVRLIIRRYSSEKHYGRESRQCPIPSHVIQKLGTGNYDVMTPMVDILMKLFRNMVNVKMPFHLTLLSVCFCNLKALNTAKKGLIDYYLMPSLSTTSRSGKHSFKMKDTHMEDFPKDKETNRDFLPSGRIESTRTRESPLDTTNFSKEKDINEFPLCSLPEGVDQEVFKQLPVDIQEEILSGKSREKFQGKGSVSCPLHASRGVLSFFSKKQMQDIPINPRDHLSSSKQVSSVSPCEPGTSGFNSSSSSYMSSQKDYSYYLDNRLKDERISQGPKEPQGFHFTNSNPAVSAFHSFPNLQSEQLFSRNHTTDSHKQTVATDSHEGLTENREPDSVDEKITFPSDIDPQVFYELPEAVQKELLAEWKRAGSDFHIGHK
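Fluorescent replication assay read twice, at 0 min and 10 min after adding 50 nM (final) substrate. Enzyme (10 nM) and compounds were first incubated 15 min at room temperature; enzyme-free buffer wells were negative controls.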
Pol kappa inh: qHTS for Inhibitors of Polymerase Kappa; Potency, µM (doses to about 107 µM), inactives show at the top dose activity, negative = inhibition, usual class: inhibitors; 0.53% of 400,000 active; purified Pol kappa, fluorescent DNA synthesis assay, 10 min; also: % is scaled to controls: 0 for no effect and ±100 for the full control effect
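Kinetic fluorescence readout at 0 and 10 min followed reaction start with substrate at 50 nM final. Beforehand, enzyme (10 nM Pol kappa) stood 15 min with compound at room temperature; buffer-only wells were negative controls.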
POLB inh: qHTS Assay for Inhibitors of DNA Polymerase Beta. P06746. Pol beta primer extension/strand displacement, fluorescence kinetic. Potency, µM (doses to about 114 µM), inactives show top-dose activity change, negative = inhibition, most hits filed as inhibitors. 1.3% of 340,000 active; also: % is scaled to controls: 0 for no effect and ±100 for the full control effect
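Preincubation: enzyme (10 nM) with compound, 15 min, RT. Reaction: substrate added to 50 nM final. Reads: 0 and 10 min. Analysis: normalized, Hill fit.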
APE1 inh: qHTS Assay for Inhibitors of the Human Apurinic/apyrimidinic Endonuclease 1 (APE1). DNA repair nuclease/redox regulator APEX1 (Homo sapiens), P27695. recombinant APE1, TAMRA/BHQ-2 abasic DNA cleavage fluorescence. Potency, µM (series often up to 65.8 µM), without a hit: at the top dose activity change, negative = inhibition, actives largely listed as inhibitors. 0.35% of 350,000 active. AID 2517, 2012;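 also: plate controls were vehicle for no effect and reference inhibitor for full effect; nearly all actives have a fitted effect of over 55% in size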
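APE1 at 0.75 nM preincubated 15 min at room temperature with compound. Reaction then started with 50 nM double-stranded THF-abasic substrate labelled with TAMRA/BHQ-2, and 525/598 nm fluorescence read kinetically. Activity taken as third-minus-first read difference, normalized to DMSO and NSC13755 controls.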
TbPGK inh: qHTS for inhibitors of Phosphogylcerate Kinase: Hit Validation Screen. 79% of 500 active. Potency, µM (titrated, usually from 57.5 µM), for inactives: at the highest dose activity change, negative = inhibition, actives largely listed as inhibitors. TbPGK coupled GAPDH assay, Kinase-Glo luminescence. shares compounds with Pol kappa inh. AID 686980, 2013; also: % is scaled to controls: 0 for no effect and ±100 for the full control effect; nearly all actives have a fitted effect of over 65% in size
POLI cherry-pick: qHTS for Inhibitors of Polymerase Iota: Confirmatory Assay for Cherry-picked Compounds | AID 720496, 2013 | Pol iota primer extension, TAMRA/BHQ fluorescence | Potency, µM, hits mostly inhibitors | shares compounds with Pol kappa inh | 77% of 1,500 active
Starred values were filed as active, the others as inactive; ! = a repeat was not active; [ ] = dose if it differs, or a comment. Hits are enriched below; roughly 2.5% of the tested compounds scored in any of these assays. Calls follow the shape of the dose curve; as a rule, active = well fitted curve in the direction sought with a large enough effect; inconclusive = small, poorly fitted or top-dose-only effect, or another doubt; inactive = no such curve, though single readings can be large; an effect the other way counts as inactive or inconclusive. Potency is read from the fitted curve at half-maximal effect.

CC(C)CN1CCC(=O)N([C@H](COc2ccccc2)c2ccccc2)CC1 was read as L3MBTL1 inh 4%, POLH inh -4%, POLI inh 13%, Pol kappa inh 9%, POLB inh 21% and APE1 inh 0%.
`COc1ccc(-c2cc3nc(C)n(N)c(=O)c3s2)cc1` gave POLH inh -6%, POLI inh 10%, Pol kappa inh -12%, POLB inh -9%, APE1 inh -12% and TbPGK inh 4.1µM*.
For COc1cc([N+](=O)[O-])ccc1NC(=O)COC(=O)c1ccc(NC(N)=O)cc1 the results were POLH inh inconclusive, POLI inh -18%, Pol kappa inh -8%, POLB inh inconclusive, APE1 inh -3% and POLI cherry-pick 42*.
For CC(=O)Nc1sc2c(c1-c1nc3ccccc3s1)CCN(C(C)C)CC2 the results were POLI cherry-pick 67*.
For O=C1c2c(O)cc(O)cc2O[C@H](c2ccc(O)cc2)[C@H]1O the results were POLH inh -12%, POLI inh -15% and Pol kappa inh 8%.
COc1cc(/C=C/c2nc3ccccc3c(=O)[nH]2)cc(Cl)c1O was read as POLH inh inconclusive, POLI inh 33%, Pol kappa inh -1%, POLB inh inconclusive, APE1 inh 12% and POLI cherry-pick inconclusive.
Screening Cc1ccc(C(=O)c2cn(Cc3cccc(C)c3)c3nc(C)ccc3c2=O)cc1 returned POLH inh -26%, POLI inh 16%, Pol kappa inh -10% and POLB inh -15%.
Cc1cc(C)cc(OCCn2nnc3ccccc32)c1 was read as POLH inh -19%, POLI inh -11%, Pol kappa inh -1%, POLB inh -6% and APE1 inh -6%.
For Cn1c(C(=O)NC2CCCCC2)cc2sccc21 the results were L3MBTL1 inh -4%, POLH inh -8%, POLI inh 18%, Pol kappa inh 3%, POLB inh 18%, APE1 inh 2% and TbPGK inh inconclusive.
Cc1cc(C)c2c(N)c3cccc(C)c3nc2n1 was read as L3MBTL1 inh -5%, POLH inh -19%, POLI inh inconclusive, Pol kappa inh inconclusive, POLB inh 13µM*, APE1 inh inconclusive and POLI cherry-pick 34*.
For NNc1nc2c(Cl)c(Cl)ccc2s1 the results were L3MBTL1 inh -3%, POLH inh inconclusive, POLI inh 14µM*, Pol kappa inh inconclusive, POLB inh inconclusive, APE1 inh 3.2µM*, TbPGK inh inconclusive and POLI cherry-pick 67*.
Cc1cncn1CCc1nc2c3ccccc3nc(SCC(=O)Nc3ccc(F)cc3)n2n1 was read as POLH inh -20%, POLI inh 33%, Pol kappa inh -4%[60.1 µM], POLB inh -11% and TbPGK inh -14%.
For CCOc1ccc(C(=S)N2CCCC2)c(OCC)c1 the results were L3MBTL1 inh -5%, POLH inh -17%, POLI inh 100%, Pol kappa inh 0%, POLB inh 21% and APE1 inh 42%.
`COc1ccc(/C=C/c2nc3ccccc3n2C)cc1` gave POLH inh -1%, POLI inh 139%, Pol kappa inh -14%, POLB inh 0%, APE1 inh -6% and TbPGK inh 4.1µM*.
`COc1cccc(NC(=O)CSc2nc3ccc(NC(=O)c4cccs4)cc3s2)c1` gave POLH inh -20%, POLI inh 34%, Pol kappa inh 0% and POLB inh -17%.
`CN(C)c1ccc(/C=C/c2ccc3c4ccccc4ccc3[n+]2-c2ccccc2)cc1` gave L3MBTL1 inh inconclusive, POLH inh 22µM*, POLI inh 20µM*, Pol kappa inh 45µM*!, POLB inh 11µM*, APE1 inh -3% and TbPGK inh 29µM*.
BrC(=C\c1ccccc1)/C=N/Nc1ccc2nncn2n1 was read as POLH inh 50µM*, POLI inh inconclusive, Pol kappa inh -23%, POLB inh inconclusive, APE1 inh -10% and POLI cherry-pick 34*.
`C=CCn1c(SCC(=O)NCC2CCCO2)nc2scc(-c3ccc(OC)cc3)c2c1=O` (stereo not drawn) gave POLH inh -2%, POLI inh 19%, Pol kappa inh -16%, POLB inh 2% and APE1 inh 8%.
CCc1c(C)sc2c1CCN(Cc1cccc(OC)c1)C2c1ccccc1 (stereo not drawn) was read as POLH inh -18%, POLI inh 30%, Pol kappa inh -9%[60.1 µM] and POLB inh -3%.
Screening CCOc1ccc(-c2c(C(=O)N/N=C/c3cccnc3)nnn2-c2nonc2N)cc1 returned POLH inh inconclusive, POLI inh 22µM*, Pol kappa inh inconclusive, POLB inh inconclusive, APE1 inh -10% and POLI cherry-pick inconclusive.
CN1C(=O)C(=C2CCCCCC2)SC1=S was read as L3MBTL1 inh -2%, POLH inh -7%, POLI inh -7%, Pol kappa inh 4%, POLB inh -11% and APE1 inh -3%.
Screening Cc1ccc(O)c(NC(=O)c2noc3c2CCCC3)c1 returned POLH inh -12%, POLI inh 6%, Pol kappa inh -4% and POLB inh 0%.
`CCOc1ccc2c(c1)[C@@H]1C=CC[C@@H]1[C@H](c1ccccc1Cl)N2` gave POLH inh -25%, POLI inh 47%, Pol kappa inh -2% and POLB inh 30%.
